In PubChem BioAssay (NCATS) one finds Potency, outcome and max response data, which are given here for 21 compounds.

SMILES strings stand for the structures. A number with no mark means an inactive call. Results filed as inconclusive are left out. The source made the active and inactive calls. Calls come from the whole dose curve; as a rule, active = well fitted curve in the direction sought with a large enough effect; inconclusive = small, poorly fitted or top-dose-only effect, or another doubt; inactive = no such curve, though single readings can be large; an effect the other way counts as inactive or inconclusive.

The target of test [1] is Protein phosphatase 1D (Homo sapiens) (UniProt O15297). In words: RapidFire Mass Spectrometry qHTS Assay for Modulators of WT P53-Induced Phosphatase 1 (WIP1) (AID 1347424).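 Note: amount of dephosphorylated VEPPL-S-QETFS peptide product formed by WIP1.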 Note: potency is the fitted concentration of half-maximal effect. The essentials:
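WIP1 (10 nM final) was preincubated 1 h at room temperature with compounds in Tris-HCl pH 7.5, 30 mM MgCl2, TCEP, EGTA, BSA; 2 uM VEPPL-pS-QETFS phosphopeptide was added for 5 min, quenched with formic acid, and dephosphorylated product quantified by RapidFire MS.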

Test [2] has the same target. Nature of the test: Rhodamine-PBP qHTS Assay for Modulators of WT P53-Induced Phosphatase 1 (WIP1) (AID 1347425). Note: % of control where 0% means no effect. The essentials:
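Read-out: Rhodamine-PBP fluorescence (ex 525/em 598 nm) for released Pi, read each minute for 11 min after adding 10 uM VEPPL-pS-QETFS; signal taken as f1 minus pre-substrate f0. Enzyme 5 nM WIP1 with 1 hr room-temperature compound preincubation.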
(qHTS replaces the single test concentration by a dilution series.)

Test [3] is described as follows: Primary qHTS for inhibitors of La Crosse Virus (LACV) - induced cell death in SH-SY5Y cells (AID 1508616). Note: potency is the fitted concentration of half-maximal effect. The essentials: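 Luminescent ATP readout (ATPLite 1step, 5 min room temperature) measured rescue from LACV-induced death after 6 days of infection at 0.01 MOI; normalized to infected DMSO wells and uninfected DMSO wells.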
For test [4], the target named is Calcium and integrin-binding protein 1 (Homo sapiens) (UniProt Q99828). Nature of the test: Primary qHTS for Identification of Calcium Integrin Binding Protein 1 (CIB1) Competitor (AID 1508620).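 Note: GST tagged CIB1 binding a fluorescein labelled alphaIIb integrin peptide tracer; top concentration of the series differs between compounds; % is set by controls: 0 for no effect and ±100 for the full control effect.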 The essentials:
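Fluorescence polarization competition: CIB1-GST (1 uM final) preincubated with compound 15 min at room temperature, then FITC-labeled alphaIIb peptide (100 nM final) added for another 15 min. Polarization read at Ex 480/Em 540.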

Test [5] is described as follows: Counterscreen qHTS for small molecule stabilizers of the endoplasmic reticulum resident proteome: GLuc-NoTag assay (AID 1508627).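 Note: SH-SY5Y cells given compound then 100 nM thapsigargin to empty ER calcium; series mostly up to about 76 µM; 0% = thapsigargin alone and -100% = DMSO vehicle control.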 In short, it runs like this: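 SH-SY5Y cells stably expressing constitutively secreted GLuc (no SERCaMP tag) were pre-incubated 5 h, treated with compound for 19 h, then 100 nM thapsigargin for 4 h at 37C; medium GLuc read by coelenterazine luminescence.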
(In general: The purpose of a counterscreen is to sort out artefacts and off-target activity.)

Test [6] can be described thus: Confirmatory qHTS for small molecule stabilizers of the endoplasmic reticulum resident proteome: Secreted ER Calcium Modulated Protein (SERCaMP) assay (AID 1508628). Note: nearly all actives have a fitted effect of over 40% in size. Note: potency is the fitted concentration of half-maximal effect. The essentials: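 We seeded SH-SY5Y-GLuc-SERCaMP cells, added compounds (three concentrations in the primary run, eleven up to 76.6 uM in confirmation), incubated 16 h, depleted ER calcium with thapsigargin, and read luciferase 4 h later.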

Test [7] can be described thus: Cell Viability qHTS for small molecule stabilizers of the endoplasmic reticulum resident proteome (AID 1508629).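 Note: human SH-SY5Y neuroblastoma cells carrying the GLuc-SERCaMP reporter; compound exposure about 46 h in total before the viability read; % is set by controls: 0 for no effect and ±100 for the full control effect.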 Conditions: cell viability counter-screen, 100 nM thapsigargin for final 4 h.
Test [8] can be described thus: Primary qHTS for small molecule stabilizers of the endoplasmic reticulum resident proteome: Secreted ER Calcium Modulated Protein (SERCaMP) assay (AID 1508630). Note: potency is the fitted concentration of half-maximal effect. In short, it runs like this: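 GLuc-SERCaMP-expressing SH-SY5Y cells, pretreated 16 h with compound, are challenged with thapsigargin to empty ER calcium stores; after 4 h, coelenterazine is added directly to the medium and luminescence is imaged.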

Test [9] in a line: qHTS for inhibitors of adenylyl cyclases using a fission yeast platform: a pilot screen against the NCATS LOPAC library (AID 1347410).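 Note: plate controls were DMSO vehicle for no effect and DPI positive control for full effect.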 The essentials:
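GFP from fbp1-GFP reporter, read by Acumen laser cytometry, indicates AC inhibition in fission yeast expressing AC9, GNAS and PDE4D2. Cells grown 18 h in the dark at 30C with compounds, final up to 57 uM.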

Test [10] in a line: Validation qHTS assay for inhibitors of Activation Induced Cytidine Deaminase (AID): UDG Counterscreen signal (AID 1347427). Note: 0% is about no effect. The essentials:
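Counterscreen read of UDG activity (2 U/mL, 4/3x) in the FRET deamination format with AID (1 uM, 4/3x), DJC20/DJC23 substrates (250 nM, 4x), 4 h at room temperature. NaOH stop, fluorescence at 560 ex/665 em.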

The target of test [11] is Calcium and integrin-binding protein 1 (Homo sapiens) (UniProt Q99828). Nature of the test: Validation qHTS for Identification of Calcium Integrin Binding protein 1 (CIB1) Competitor (AID 1508618). Note: % is set by controls: 0 for no effect and ±100 for the full control effect. In short, it runs like this: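 CIB1-GST (1 uM final) in 5 mM HEPES pH 7.4, 125 mM NaCl, 5 mM CaCl2, 0.01% Tween20 was preincubated 15 min at room temperature with compound (up to 114 uM), then FITC-alphaIIb peptide (100 nM) added for 15 min; fluorescence polarization read.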

The nature of test [12]: qHTS to identify inhibitors of the type 1 interferon - major histocompatibility complex class I in skeletal muscle: primary screen against the NCATS Pharmaceutical Collection (AID 1347407).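 Note: luminescence of HiBiT knocked into endogenous HLA-B as interferon-induced MHC class I level; % is set by controls: 0 for no effect and ±100 for the full control effect.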 The essentials:
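Compounds […] were added to CRISPR-engineered HLA-B-HiBiT C25cl48 human myoblasts with 4.0 ng/ml IFN-beta. After 24 hrs at 37 C, cells were lysed and HiBiT luminescence measured.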

Test [13] deals with Calcium and integrin-binding protein 1 (Homo sapiens) (UniProt Q99828). Nature of the test: Confirmatory qHTS for Identification of Calcium Integrin Binding Protein 1 (CIB1) Competitor (AID 1508617). Note: % is set by controls: 0 for no effect and ±100 for the full control effect; nearly all actives have a fitted effect of over 65% in size. In short, it runs like this:
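Fluorescence polarization competition: CIB1-GST (1 uM final) in 5 mM HEPES pH 7.4, 125 mM NaCl, 5 mM CaCl2, 0.01% Tween20 preincubated 15 min RT with compound (up to 114 uM), then FITC-alphaIIb peptide (100 nM) added, 15 min RT.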

Sequence of Calcium and integrin-binding protein 1 (Homo sapiens) (Q99828 whole entry, looked up): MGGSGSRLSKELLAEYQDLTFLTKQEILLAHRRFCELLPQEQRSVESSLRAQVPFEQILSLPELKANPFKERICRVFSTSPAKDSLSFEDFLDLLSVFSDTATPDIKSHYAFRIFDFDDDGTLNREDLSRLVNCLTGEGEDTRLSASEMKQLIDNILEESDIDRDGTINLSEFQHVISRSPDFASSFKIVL
Sequence of Protein phosphatase 1D (Homo sapiens) (O15297 whole entry, looked up): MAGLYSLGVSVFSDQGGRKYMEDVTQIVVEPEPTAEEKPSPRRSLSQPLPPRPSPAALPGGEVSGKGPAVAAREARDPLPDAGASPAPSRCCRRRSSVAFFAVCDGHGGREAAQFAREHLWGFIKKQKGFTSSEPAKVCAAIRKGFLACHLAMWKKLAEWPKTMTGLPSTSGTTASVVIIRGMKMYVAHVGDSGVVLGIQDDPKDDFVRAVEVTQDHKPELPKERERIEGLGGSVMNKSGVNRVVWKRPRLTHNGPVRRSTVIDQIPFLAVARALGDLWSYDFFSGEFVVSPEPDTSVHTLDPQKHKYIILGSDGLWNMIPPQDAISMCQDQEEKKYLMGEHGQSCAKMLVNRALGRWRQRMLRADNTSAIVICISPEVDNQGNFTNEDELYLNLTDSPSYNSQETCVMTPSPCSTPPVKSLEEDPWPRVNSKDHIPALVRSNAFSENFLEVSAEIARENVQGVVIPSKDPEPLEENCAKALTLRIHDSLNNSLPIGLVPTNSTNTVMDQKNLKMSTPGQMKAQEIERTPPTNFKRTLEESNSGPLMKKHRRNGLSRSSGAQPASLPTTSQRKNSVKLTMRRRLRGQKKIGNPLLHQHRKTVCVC

As to `CCN1CCN(c2cc3c(cc2F)c(=O)c(C(=O)O)cn3C2CC2)CC1`, the Potency entry in [1], in [3], in test [4] and in [6] was “inactive” in each case. Besides, the call in [2] and in test [5] was inactive. In addition, the max response in test [7] was 21.1%. In addition, in test [8], the Potency is 1.12 µM (active).
In the case of `CCCC(=O)Nc1ccc(OCC(O)CNC(C)C)c(C(C)=O)c1` (stereo not given), the Potency entry in [1], in test [3] and in test [4] was “inactive” each time. In addition, the compound was called inactive in [2].
Consider `COc1cc2c(cc1O)CC[C@@H]1[C@@H]2CC[C@]2(C)[C@@H](O)CC[C@@H]12`, for which the compound was classed as inactive in test [9], in [10] and in test [11]. In addition, the Potency in test [3] was 0.631 µM (active). Besides, the Potency entry in test [8] was “inactive”.
Consider `CCOC(=O)OC(C)OC1=C(C(=O)Nc2ccccn2)N(C)S(=O)(=O)c2ccccc21` (stereo not given), for which the Potency result in test [12], in test [3] and in [4] was “inactive” in each case.
For the compound `CN(C(=O)CN(CCO)CC(=O)N(C)C(C)(C)Cc1ccccc1)C(C)(C)Cc1ccccc1`, the Potency entry in test [1] and in test [3] was “inactive” each time. In [2], the outcome was inactive.
For `CC(C)C[C@H]1C(=O)N2CCC[C@H]2[C@]2(O)O[C@](NC(=O)[C@@H]3C=C4c5cccc6[nH]c(Br)c(c56)C[C@H]4N(C)C3)(C(C)C)C(=O)N12`, the compound was called inactive in test [9], in [10] and in test [11]. The Potency result in test [3] is “inactive”.
Take `CCOC(=O)c1cccc(N)c1`: the Potency result in test [1], in test [3] and in [4] was “inactive” each time. Moreover, the result in test [2] was inactive.
As to `CC1=C(C(=O)OC(C)C)C(c2cccc([N+](=O)[O-])c2)C(C(=O)OC2CN(C(c3ccccc3)c3ccccc3)C2)=C(N)N1` (stereo not given), the Potency in test [6] is 28.2 µM (active). Moreover, the max response in test [7] is -0.744%.
Regarding `COc1cccc2c1C(=O)c1c(O)c3c(c(O)c1C2=O)C[C@@](O)(C(=O)CO)C[C@@H]3O[C@H]1C[C@H](N)[C@H](O)[C@H](C)O1`, the Potency result in test [1] and in test [8] was “inactive” throughout. Moreover, the compound was called inactive in test [2].
For `CC(=O)Oc1ccc(C(c2ccc(OC(C)=O)cc2)c2ccccn2)cc1`, the result in [2] was inactive. Further, the Potency result in test [3], in test [4] and in [8] was “inactive” each time.
For `O=C(O)CCCCC(=O)O`, the Potency result in test [1] and in [3] was “inactive” throughout.
Turning to `O=C(Nc1ccc(Oc2ccc(Cl)cc2)c(Cl)c1)c1cc(I)cc(I)c1O`, the Potency entry in [1] and in test [3] was “inactive” each time. For the same compound, the compound was classed as inactive in test [5].
As for `CC(C)NC[C@@H](O)COc1cccc2ccccc12`, the Potency result in [1], in test [3], in [4] and in test [8] was “inactive” throughout.
On to `CC/C(=C(/CC)c1ccc(O)cc1)c1ccc(O)cc1`, for which the Potency in test [1] was 15.8 µM (active). For the same compound, the Potency result in [3], in [4] and in [8] was “inactive” throughout.
With `Oc1c(Cl)cc(Cl)cc1Sc1cc(Cl)cc(Cl)c1O`, the Potency in [1] is 12.6 µM (active). Besides, the Potency result in test [3], in test [4] and in test [8] was “inactive” throughout.
As for `Cc1cc(N)c2cc(NC(=O)Nc3ccc4nc(C)cc(N)c4c3)ccc2n1`, the Potency result in test [1], in [4] and in [8] was “inactive” throughout. For the same compound, in test [2], the call was inactive.
With `COCc1c(C(C)C)nc(C(C)C)c(/C=C/[C@@H](O)C[C@@H](O)CC(=O)O)c1-c1ccc(F)cc1`, the Potency entry in [1] and in test [8] was “inactive” each time. Moreover, in test [2], the call was inactive.
With `CCCCCCCCCCCCCCCC[N+](C)(C)CCN(Cc1ccc(OC)cc1)c1ncccn1`, the compound was called inactive in [2]. The Potency result in test [3], in [13] and in test [8] was “inactive” throughout.
For `CN=C(NC#N)NCCSCc1csc(N=C(N)N)n1`, the result in test [2] was inactive. The Potency result in test [3], in test [4] and in [8] was “inactive” throughout.
Consider `Cc1c(C)n(Cc2ccccc2)c2ccc(C(=O)OCCN(C)C)cc12`, for which the Potency entry in [1], in test [3], in test [4] and in test [8] was “inactive” throughout.
For the compound `C[C@H]1C[C@H]2[C@@H]3CCC4=CC(=O)C=C[C@]4(C)[C@@]3(Cl)[C@@H](O)C[C@]2(C)[C@@]1(O)C(=O)CO`, in [2], the compound was classed as inactive. Moreover, the Potency entry in [3], in [4] and in test [8] was “inactive” throughout.
